Structures are written as SMILES. Inconclusive results are not listed. A number with no mark means an inactive call. Calls of active or inactive are those of the source. Calls follow the shape of the dose curve; as a rule, active = well fitted cell-killing curve with a large enough effect; inconclusive = small, poorly fitted or top-dose-only effect, or effect the other way; inactive = flat fitted curve, though single readings scatter.
% is scaled to controls: 0 for no effect and ±100 for the full control effect; potency is read from the fitted curve at half-maximal effect.

The first test concerns OV90. The experiment in a line: Primary qHTS to identify gynecologic anti-cancer compounds using libraries of approved drugs and bioactive compounds (AID 1345084). Also: nearly all actives have a fitted effect of over 55% in size. The following applies: Gynecologic cancer cell panel viability, ATPlite luminescence, 48 h; series mostly up to 57.5 µM; activity change, negative = cytotoxicity: at the top concentration. The procedure, abridged:
(§1)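 Cytotoxicity screen measuring ATP content by luciferase luminescence. Each compound is applied at five concentrations for 48 h at 37 C with 5% CO2.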
In general terms: qHTS replaces the single test concentration by a dilution series.
As for `CN[C@@H]1[C@@H](O)[C@@H](O[C@@H]2[C@@H](O)[C@H](O[C@H]3O[C@@H]([C@@H](C)NC)CC[C@H]3N)[C@@H](N)C[C@H]2N)OC[C@]1(C)O`, the “activity change, negative = cytotoxicity” value was 15.2%.
The same measure, in the same setting: as for `C[N+]1(C)[C@@H]2CC[C@H]1CC(OC(=O)C(O)c1ccccc1)C2` (some centres not stated), the figure is 6.41%; as for `CCNC(=O)[C@@H]1CCCN1C(=O)[C@H](CCCN=C(N)N)NC(=O)[C@H](CC(C)C)NC(=O)[C@@H](CC(C)C)NC(=O)[C@H](Cc1ccc(O)cc1)NC(=O)[C@H](CO)NC(=O)[C@H](Cc1c[nH]c2ccccc12)NC(=O)[C@H](Cc1cnc[nH]1)NC(=O)[C@@H]1CCC(=O)N1`, 10.9% [at 25.3 µM].
On the same count and under the same terms, as for `CC(CCC1(O)OC2CC3C4CC=C5CC(O[C@@H]6O[C@H](CO)[C@@H](O[C@@H]7O[C@H](CO)[C@@H](O)[C@H](O)[C@H]7O)[C@H](O)[C@H]6O[C@@H]6O[C@@H](C)[C@H](O)[C@@H](O)[C@H]6O)CCC5(C)C4CCC3(C)C2C1C)CO[C@@H]1O[C@H](CO)[C@@H](O)[C@H](O)[C@H]1O` (some centres not stated), the figure is -1.03% [at 11.6 µM]; as for `CN([C@H]1c2cc(OCCCC(F)(F)F)ccc2OC(C)(C)[C@@H]1O)S(C)(=O)=O`, 2.64%.
The same measure, in the same setting: as for `Cn1c(NC[C@@H](N)Cc2ccccc2)nc(-c2ccncc2)c(-c2ccc3ccccc3c2)c1=O`, the figure is -7.97%.
`CCCCC(=O)N(Cc1ccc(-c2ccccc2-c2nn[nH]n2)cc1)C(C(=O)O)C(C)C` (configuration not stated): the “activity change, negative = cytotoxicity” value is -1.28%.
With `COc1ccc(NS(=O)(=O)c2sc3ccc(Cl)cc3c2C)cc1N1CCNCC1`, the “activity change, negative = cytotoxicity” value was -13.6%.
On the same count and under the same terms, in the case of `CCCCc1nc(Cl)c(CO)n1Cc1ccc(-c2ccccc2-c2nnn[nH]2)cc1` it was 1.04%; in that of `CCC(=O)c1cc(-c2ccc(Cl)cc2)n(-c2ccc(S(N)(=O)=O)cc2)c1C`, 3.73%; in that of `Cc1nnsc1C(=O)Nc1ccc(-n2nc(C(F)(F)F)cc2C(F)(F)F)cc1`, -9.46%.
As for `Cc1cc(C)c(NC(=O)N(Cc2ccc3c(c2)Cc2ccccc2-3)C2CCCCCC2)c(C)c1`, the “activity change, negative = cytotoxicity” value was -20.6%.
As to `Fc1ccccc1CNCc1ccc(-c2ccnc3[nH]ccc23)cc1`, the “activity change, negative = cytotoxicity” value is -4.23%.
The same measure, in the same setting: in the case of `CN(Cc1ccc(C(=O)O)cc1)c1ccc(OCc2c(-c3c(Cl)cccc3Cl)noc2C2CC2)nc1C(F)(F)F` it was 12.7%; in that of `Cc1nc(C)c2c(n1)N(Cc1ccc(-c3ccccc3-c3nn[nH]n3)cc1)C(=O)CC2`, -1.01%; in that of `N#C[C@@H]1C[C@@H]2C[C@@H]2N1C(=O)[C@@H](N)C12CC3CC(CC(O)(C3)C1)C2`, 2.75%.
Take `CS(=O)(=O)c1ccc(-c2cn3ccccc3n2)cc1`: the Potency is 7.94 µM (active).
For `CCCCOc1ccc(-c2cncc(C(=O)NCc3cccnc3N3CCOCC3)c2)cc1Cl`, the “activity change, negative = cytotoxicity” value is -6.6%.
As to `C=CC(=O)N1CCN(C(=O)c2cc(-c3cc(Cl)ccc3Cl)c(Cl)cc2OC)CC1`, the “activity change, negative = cytotoxicity” value was -2.03%.
On to `CC[C@H]1OC(=O)[C@H](C)[C@@H](O[C@H]2C[C@@](C)(OC)[C@@H](O)[C@H](C)O2)[C@H](C)[C@@H](O[C@@H]2O[C@H](C)C[C@H](N(C)C)[C@H]2O)[C@](C)(O)C[C@@H](C)/C(=N/OCOCCOC)[C@H](C)[C@@H](O)[C@]1(C)O`, for which the “activity change, negative = cytotoxicity” value was 12%.
Still for that read-out and setting: in the case of `C[C@@H](O[C@H]1OCCN(Cc2n[nH]nc2CN(C)C)[C@H]1c1ccc(F)cc1)c1cc(C(F)(F)F)cc(C(F)(F)F)c1` it was 2.85%.
The same measure, in the same setting: as for `Cc1cc(CN)cc(C)c1NC(=O)c1ccc(-c2cc(Cl)ccc2Cl)o1`, the figure is -25.6%; as for `CCCCc1nc(C)c(CC(=S)N(C)C)c(=O)n1Cc1ccc(-c2ccccc2-c2nn[nH]n2)cc1`, -0.141%; as for `CC(=O)N1CCN([C@H]2CCN(C(=O)N(C)[C@H](C)c3cc(C(F)(F)F)cc(C(F)(F)F)c3)[C@@H](c3ccc(F)cc3C)C2)CC1`, -0.842%.
On to `CC1(C)SC2C(NC(=O)[C@H](C(=O)O)c3ccsc3)C(=O)N2C1C(=O)O` (some centres not stated), for which the “activity change, negative = cytotoxicity” value was 5.19%.
As to `Cc1cc(C)c(-c2csc(NC(=O)c3ccccc3)n2)c(C)c1`, the “activity change, negative = cytotoxicity” value is -29.1%.
Same read-out and setting: as for `COc1c(N2CC3CCCNC3C2)c(F)cc2c(=O)c(C(=O)O)cn(C3CC3)c12` (configuration not stated), the figure is -0.834%.
For `CO[C@@H]1[C@@H](O[C@H]2O[C@@H](C)[C@H](O[C@@H]3C[C@](C)(O)[C@H](O)[C@@H](C)O3)[C@@H](N(C)C)[C@@H]2O)[C@@H](CC=O)C[C@@H](C)[C@@H](O[C@H]2CC[C@H](N(C)C)[C@H](C)O2)/C=C/C=C/C[C@@H](C)OC(=O)C[C@H]1O`, the “activity change, negative = cytotoxicity” value is 17%.
`Cc1cc(CS(=O)(=O)c2ccccc2)cc(OCc2ccc(CN3CCC[C@@H]3CO)cc2)c1`: the Potency is 25.1 µM (active).
On to `Cc1ccn(-c2cc(Cl)ccc2[C@@H](Oc2cc(-c3ccc(C[C@H](N)C(=O)O)cc3)nc(N)n2)C(F)(F)F)n1`, for which the “activity change, negative = cytotoxicity” value is -4.94%.

Another test concerns PA-1. The test is described as above. The following applies: Gynecologic cancer cell panel viability, ATPlite luminescence, 48 h; series mostly up to 57.5 µM; activity change, negative = cytotoxicity: at the top concentration. An outline of the steps: as §1
For orientation: ATP-based viability assays read luminescence as a measure of living cells.
For `CN[C@@H]1[C@@H](O)[C@@H](O[C@@H]2[C@@H](O)[C@H](O[C@H]3O[C@@H]([C@@H](C)NC)CC[C@H]3N)[C@@H](N)C[C@H]2N)OC[C@]1(C)O`, the “activity change, negative = cytotoxicity” value was 3.99%.
On the same count and under the same terms, as for `C[N+]1(C)[C@@H]2CC[C@H]1CC(OC(=O)C(O)c1ccccc1)C2` (some centres not stated), the figure is 5.69%; as for `O=C(c1ccc(F)c(F)c1Nc1ccc(I)cc1F)N1CC(O)([C@@H]2CCCCN2)C1`, -33.3%.
`CCNC(=O)[C@@H]1CCCN1C(=O)[C@H](CCCN=C(N)N)NC(=O)[C@H](CC(C)C)NC(=O)[C@@H](CC(C)C)NC(=O)[C@H](Cc1ccc(O)cc1)NC(=O)[C@H](CO)NC(=O)[C@H](Cc1c[nH]c2ccccc12)NC(=O)[C@H](Cc1cnc[nH]1)NC(=O)[C@@H]1CCC(=O)N1`: the “activity change, negative = cytotoxicity” value was 23.4% [at 25.3 µM].
Same read-out and setting: as for `CC(CCC1(O)OC2CC3C4CC=C5CC(O[C@@H]6O[C@H](CO)[C@@H](O[C@@H]7O[C@H](CO)[C@@H](O)[C@H](O)[C@H]7O)[C@H](O)[C@H]6O[C@@H]6O[C@@H](C)[C@H](O)[C@@H](O)[C@H]6O)CCC5(C)C4CCC3(C)C2C1C)CO[C@@H]1O[C@H](CO)[C@@H](O)[C@H](O)[C@H]1O` (some centres not stated), the figure is 4.42% [at 11.6 µM]; as for `CN([C@H]1c2cc(OCCCC(F)(F)F)ccc2OC(C)(C)[C@@H]1O)S(C)(=O)=O`, 9.01%.
Same read-out and setting: in the case of `Cn1c(NC[C@@H](N)Cc2ccccc2)nc(-c2ccncc2)c(-c2ccc3ccccc3c2)c1=O` it was 11.6%; in that of `CCCCC(=O)N(Cc1ccc(-c2ccccc2-c2nn[nH]n2)cc1)C(C(=O)O)C(C)C` (configuration not stated), 0.912%.
For the compound `Nc1nc(NCC2CCC(CNS(=O)(=O)c3cccc4ccccc34)CC2)nc2ccccc12` (configuration not stated), the “activity change, negative = cytotoxicity” value is -22.6%.
The same measure, in the same setting: in the case of `COc1ccc(NS(=O)(=O)c2sc3ccc(Cl)cc3c2C)cc1N1CCNCC1` it was 0.0915%; in that of `CCCCc1nc(Cl)c(CO)n1Cc1ccc(-c2ccccc2-c2nnn[nH]2)cc1`, 0.123%; in that of `CCC(=O)c1cc(-c2ccc(Cl)cc2)n(-c2ccc(S(N)(=O)=O)cc2)c1C`, -10.2%.
Consider `Cc1cc(N=Nc2ccc(S(=O)(=O)Nc3ccccn3)cc2)c(N)cc1O`, for which the Potency was 8.91 µM (active).
In the case of `Cc1nnsc1C(=O)Nc1ccc(-n2nc(C(F)(F)F)cc2C(F)(F)F)cc1`, the “activity change, negative = cytotoxicity” value is 0.295%.
Same read-out and setting: in the case of `Cc1cc(C)c(NC(=O)N(Cc2ccc3c(c2)Cc2ccccc2-3)C2CCCCCC2)c(C)c1` it was -0.135%; in that of `Fc1ccccc1CNCc1ccc(-c2ccnc3[nH]ccc23)cc1`, -0.18%.
Same read-out and setting: in the case of `CN(Cc1ccc(C(=O)O)cc1)c1ccc(OCc2c(-c3c(Cl)cccc3Cl)noc2C2CC2)nc1C(F)(F)F` it was 19%.
Still for that read-out and setting: in the case of `Cc1nc(C)c2c(n1)N(Cc1ccc(-c3ccccc3-c3nn[nH]n3)cc1)C(=O)CC2` it was 0.0078%; in that of `N#C[C@@H]1C[C@@H]2C[C@@H]2N1C(=O)[C@@H](N)C12CC3CC(CC(O)(C3)C1)C2`, 6.04%.
As to `CS(=O)(=O)c1ccc(-c2cn3ccccc3n2)cc1`, the Potency was 17.8 µM (active).
Turning to `CCCCOc1ccc(-c2cncc(C(=O)NCc3cccnc3N3CCOCC3)c2)cc1Cl`, the “activity change, negative = cytotoxicity” value is -5.37%.
The same measure, in the same setting: in the case of `C=CC(=O)N1CCN(C(=O)c2cc(-c3cc(Cl)ccc3Cl)c(Cl)cc2OC)CC1` it was -0.407%; in that of `CC[C@H]1OC(=O)[C@H](C)[C@@H](O[C@H]2C[C@@](C)(OC)[C@@H](O)[C@H](C)O2)[C@H](C)[C@@H](O[C@@H]2O[C@H](C)C[C@H](N(C)C)[C@H]2O)[C@](C)(O)C[C@@H](C)/C(=N/OCOCCOC)[C@H](C)[C@@H](O)[C@]1(C)O`, 11.2%.
The same measure, in the same setting: as for `C[C@@H](O[C@H]1OCCN(Cc2n[nH]nc2CN(C)C)[C@H]1c1ccc(F)cc1)c1cc(C(F)(F)F)cc(C(F)(F)F)c1`, the figure is -1.28%; as for `Cc1cc(CN)cc(C)c1NC(=O)c1ccc(-c2cc(Cl)ccc2Cl)o1`, 3.83%; as for `CCCCc1nc(C)c(CC(=S)N(C)C)c(=O)n1Cc1ccc(-c2ccccc2-c2nn[nH]n2)cc1`, -3.23%.
The same measure, in the same setting: in the case of `CC(=O)N1CCN([C@H]2CCN(C(=O)N(C)[C@H](C)c3cc(C(F)(F)F)cc(C(F)(F)F)c3)[C@@H](c3ccc(F)cc3C)C2)CC1` it was -1.59%; in that of `CC1(C)SC2C(NC(=O)[C@H](C(=O)O)c3ccsc3)C(=O)N2C1C(=O)O` (some centres not stated), 3.75%; in that of `COc1c(N2CC3CCCNC3C2)c(F)cc2c(=O)c(C(=O)O)cn(C3CC3)c12` (configuration not stated), 10.8%.
Turning to `CO[C@@H]1[C@@H](O[C@H]2O[C@@H](C)[C@H](O[C@@H]3C[C@](C)(O)[C@H](O)[C@@H](C)O3)[C@@H](N(C)C)[C@@H]2O)[C@@H](CC=O)C[C@@H](C)[C@@H](O[C@H]2CC[C@H](N(C)C)[C@H](C)O2)/C=C/C=C/C[C@@H](C)OC(=O)C[C@H]1O`, the “activity change, negative = cytotoxicity” value is 4.47%.
In the case of `COCCNCc1ccc(-c2cc3nccc(Oc4ccc(NC(=S)NC(=O)Cc5ccc(F)cc5)cc4F)c3s2)nc1`, the Potency was 31.6 µM (active).
For `Cc1ccn(-c2cc(Cl)ccc2[C@@H](Oc2cc(-c3ccc(C[C@H](N)C(=O)O)cc3)nc(N)n2)C(F)(F)F)n1`, the “activity change, negative = cytotoxicity” value was 20.8%.

(Values after PubChem BioAssay (NCATS).)
